For 65 compounds, inhibition results are on record in PubChem BioAssay AID777 (Sanford-Burnham Center for Chemical Genomics, 2007).

Among all 96,000 compounds or so, about 19,000 (20%) were called active.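 Rule for the calls: active = blocking of liver enzyme CYP2C9 beyond about 50% at 5 µM (limit read from the data); inactive = the rest.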 Not all results are given here.

The assay deals with Cytochrome P450 2C9 (Homo sapiens) (UniProt P11712). Kind of assay: blockers of cytochrome P450 2C9 activity – biochemical, luminescence, ADME assay, primary screen (AID 777). As to conditions: CYP2C9 Supersomes, luciferin-H conversion, at 5 µM, stronger effect = higher value.
Cytochrome P450 2C9 (Homo sapiens), sequence (P11712 whole entry, looked up): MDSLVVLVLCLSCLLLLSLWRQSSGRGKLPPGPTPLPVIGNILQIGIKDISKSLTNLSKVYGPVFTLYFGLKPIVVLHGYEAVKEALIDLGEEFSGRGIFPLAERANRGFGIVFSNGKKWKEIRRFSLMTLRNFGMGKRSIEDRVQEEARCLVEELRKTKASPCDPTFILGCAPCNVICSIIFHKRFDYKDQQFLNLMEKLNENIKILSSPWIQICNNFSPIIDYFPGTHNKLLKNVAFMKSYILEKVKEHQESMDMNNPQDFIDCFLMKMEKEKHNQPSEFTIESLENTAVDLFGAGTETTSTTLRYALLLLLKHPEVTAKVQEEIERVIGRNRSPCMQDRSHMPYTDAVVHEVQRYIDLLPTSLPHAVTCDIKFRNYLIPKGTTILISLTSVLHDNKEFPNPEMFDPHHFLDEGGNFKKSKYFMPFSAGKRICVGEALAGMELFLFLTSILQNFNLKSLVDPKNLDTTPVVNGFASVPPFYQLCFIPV
Turning to `O=S(=O)(c1cnccc1N1CCN(/N=C/c2ccc(Br)cc2)CC1)N1CCCCC1`, the inhibition is -9.2% (inactive).
In the case of `COc1ccc2c(c1)CCc1c(C(=O)N3CCc4ccccc4C3)noc1-2` it was 73.7% (active).
For `O=C(Nc1ccccc1Cl)O/N=C(/c1ccccc1)c1ccccn1` the value was 22.2% (inactive); for `COc1ccc(C(=O)Nc2ccccc2C(=O)N/N=C/c2ccccc2OC)cc1`, -11.9% (inactive).
Consider `CCCc1[nH]nc2c1C(c1ccc(OC(=O)c3ccco3)cc1)C(C#N)=C(N)O2` (stereo not given), for which the inhibition is 52% (active).
For `CCOC(=O)N1CCN(C(=O)CN(C2CCCCC2)S(C)(=O)=O)CC1` the value was 0.7% (inactive); for `COc1cc(N2CCCC2)c(OC)cc1/C=C(/C#N)c1cccc(Br)c1`, 67.5% (active); for `COC(=O)c1ccccc1NC(=O)c1ccccc1NS(C)(=O)=O`, 80.6% (active).
In the case of `CCOC(=O)C1CCN(C(=O)Cn2cc(C#N)c3ccccc32)CC1` it was -6.6% (inactive); in that of `O=C(NC1CCCCC1)C1CC(=O)N(CCc2ccccc2)C1` (stereo not given), -4.8% (inactive).
In the case of `CCOC(=O)c1sc(C)c2c1NC(C)(c1cccc3ccccc13)NC2=O` (stereo not given) it was 100% (active); in that of `CCc1ccc(NC(=O)CS(=O)CC(=O)NCCCc2ccccc2)cc1` (stereo not given), 38.5% (inactive); in that of `CCc1ccccc1N(CC(=O)NCCSCc1ccco1)S(C)(=O)=O`, 25.8% (inactive).
As to `COc1ccccc1C(=O)N1CCN=C1SCc1cccnc1`, the inhibition is 58.4% (active).
`COc1ccc(C(=O)Nc2ccc3c(c2)OCO3)cc1OC`: the inhibition is 1.7% (inactive).
For `Cc1cc(Br)ccc1NC(=O)C1CCCO1` (stereo not given) the value was -2.8% (inactive); for `CC1(C)CC(=O)C=C(NCCCNC2CCCCC2)C1`, 1% (inactive); for `O=C(NC1CCCCC1)c1cc([N+](=O)[O-])ccc1N1CCOCC1`, 1.4% (inactive).
For `O=[N+]([O-])c1ccccc1/C=N/n1c(COc2ccccc2)n[nH]c1=S`, the inhibition is 8.7% (inactive).
As to `CC1CCCC(NC(=O)CSc2nccn2C)C1C` (stereo not given), the inhibition was -4.4% (inactive).
On to `CCOC(=O)CN1C(=O)C(O)(CC(=O)c2ccccn2)c2ccccc21` (stereo not given), for which the inhibition was 26% (inactive).
In the case of `Cc1cc(C(=O)OCC(=O)Nc2ccc(F)c(F)c2)c(C)o1` it was 61.2% (active); in that of `O=C(CSc1nc2ccccc2o1)N1CCN(c2ccc(Cl)cc2)CC1`, -11.9% (inactive); in that of `NNC(=O)C1CCCn2c1nc1sc3c(c1c2=O)CCCC3` (stereo not given), 21.6% (inactive).
For `CCOc1cc(C(=O)Nc2ncccn2)cc(OCC)c1OCC` the value was 3.1% (inactive).
For `CC(=O)c1cccc(NC(=O)N2CCCC2C(=O)NCCc2ccccc2)c1` (stereo not given) the value was -8.8% (inactive); for `Cc1cc(NS(=O)(=O)c2ccccc2)no1`, 12.3% (inactive).
`CC(=O)c1cnc(SCCN2C(=O)c3ccccc3C2=O)nc1C`: the inhibition was 13.5% (inactive).
For `CCOc1ccc(N(CC(=O)NC2CCCCCC2)S(=O)(=O)c2c(C)[nH]c(=O)[nH]c2=O)cc1` the value was 1.3% (inactive).
For `CCOC(=O)C1=C(c2ccccc2)N=C2SCC(=O)N2C1c1ccc(O)c(OC)c1` (stereo not given) the value was 33.1% (inactive).
Consider `C=CCNC(=O)c1sc(SC)cc1-c1ccc(Cl)cc1`, for which the inhibition was 64% (active).
In the case of `COC(=O)CN1C(=O)C(O)=C(C(C)=O)C1c1ccc([N+](=O)[O-])cc1` (stereo not given) it was 3.5% (inactive); in that of `CC(C)C(NC(=O)c1cccc(S(=O)(=O)N2CCOCC2)c1)C(=O)NCCc1ccccn1` (stereo not given), -17.7% (inactive); in that of `O=C(CCCN1C(=O)c2cccc3cccc(c23)C1=O)N1CCN(Cc2ccc3c(c2)OCO3)CC1`, -138% (inactive).
In the case of `CCOCCCNC(=O)C(NC(=O)c1ccc(=O)[nH]c1)c1ccc(Cl)cc1` (stereo not given) it was 2.5% (inactive).
In the case of `CCN(CC)P(=O)(C(NC(=O)OC)C(F)(F)C(F)(F)C(F)(F)C(F)F)N(CC)CC` (stereo not given) it was 21% (inactive).
In the case of `CCNC(=O)CCc1nc(-c2ccc(C(C)(C)C)cc2)no1`, the inhibition is -11.4% (inactive).
In the case of `O=C(Nc1cccc(Cl)c1)Nc1nnc(-c2ccccc2)o1` it was 8.9% (inactive); in that of `O=C(Cn1nnc(-c2ccc(CN3CCOCC3)cc2)n1)NC1CCCCC1`, 25.3% (inactive).
For `CCOC(=O)N1CCN(C(=O)c2cc3c(-c4ccc(Cl)cc4)nn(C)c3s2)CC1` the value was 25.5% (inactive); for `COc1ccc(C(=O)Nc2ccccc2C(=O)N/N=C/c2ccc(O)c(OC)c2)cc1`, 73.4% (active).
For `Cc1ccc2[nH]c(=O)c(COC(=O)c3ccccn3)cc2c1` the value was 8.6% (inactive); for `CC(=O)Oc1cccc(N2C(=O)C3CC=C(Cl)CC3C2=O)c1` (stereo not given), 3.2% (inactive).
In the case of `CCOC(=O)C1CCN(C(=O)CSc2cc(=O)n(C)c3ccccc23)CC1`, the inhibition is 18.3% (inactive).
In the case of `CCOc1ccc2[nH]c(=O)c(CN(CCCO)C(C)=O)cc2c1` it was -9.6% (inactive); in that of `CCn1c2ccccc2c2cc(NC(=O)C/C(C)=N/NC(=O)c3ccccc3N)ccc21`, -17.8% (inactive).
As for `Cc1c(C(=O)OCC(=O)N(CCC#N)c2ccccc2)oc2c1ccc1ccccc12`, the inhibition is -74.8% (inactive).
In the case of `Cc1nn(-c2ccccc2)c2c1C(=O)NC(=O)C(C)(C)C2` it was 14.9% (inactive); in that of `CCC(=O)c1cc2c(cc1NC(=O)c1cccs1)OCCO2`, -7% (inactive); in that of `S=c1[nH]nc(-c2ccc(Cl)cc2)n1CC1CCCO1` (stereo not given), 15.7% (inactive).
As to `Cc1ccc2nc(-c3ccc(SCC(=O)Nc4cc(C)on4)nc3)[nH]c2c1`, the inhibition is 2.6% (inactive).
For `COCCn1c(CN(Cc2ccccc2)Cc2ccccc2)nc2c1c(=O)n(C)c(=O)n2C` the value was 96.4% (active); for `O=C(/C=C\NCC(=O)c1ccccc1)c1ccccc1`, 12.9% (inactive); for `O=C(CNC(=O)c1ccccc1)NCC(=O)OCc1ccc(Cl)cc1`, 4.4% (inactive).
`COc1ccc(-c2oc3ncn(Cc4ccco4)c(=N)c3c2-c2ccc(OC)cc2)cc1`: the inhibition is 27.6% (inactive).
As to `O=C(COc1ccc(Cl)cc1)N1CCN(S(=O)(=O)c2ccc(Cl)cc2)CC1`, the inhibition is 0.1% (inactive).
For `O=C(CCn1c(SCC(=O)c2ccccc2)nc2ccccc2c1=O)NCc1ccc(F)cc1` the value was 91.5% (active).
In the case of `CC(C)N(C(=O)Cn1c(SCC(=O)N2CCN(c3ccccc3)CC2)nc2ccccc21)C(C)C` it was 14.3% (inactive); in that of `COc1ccc(Cc2nnc(NC(=O)Cc3cccs3)s2)cc1`, 24.4% (inactive); in that of `CCOC(=O)N1CCN(S(=O)(=O)c2ccc(C(=O)Nc3ccc(F)cc3F)cc2)CC1`, 18.7% (inactive).
In the case of `Cc1ccc(C(=O)Nc2ccccc2C(=O)NC2CCCCC2)cc1S(=O)(=O)N1CCOCC1` it was 23.7% (inactive).
Regarding `COc1ccc(NC(=O)c2c(C)oc3c2CCCC3)cc1`, the inhibition is 15.4% (inactive).
For `O=C(NCc1ccco1)C1CCCN(S(=O)(=O)c2cccc3nonc23)C1` (stereo not given) the value was 2.8% (inactive); for `O=C(/C=C/NNC(=O)c1cccc(Br)c1)c1ccccc1`, 76.7% (active).
For `Cc1ccnc(N2CCCC(C(=O)Nc3cc(F)ccc3C)C2)n1` (stereo not given), the inhibition is 90.4% (active).
